D1 ag – activates the human D1 dopamine receptor | actives 1% (n = 360,000) | AID 504660 | HEK293 T-REx D1 cells, calcium flux, agonist mode | P21728 | activation, % at 2 µM; further: 0% is about no effect
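Tetracycline-induced HEK293 TREx D1 cells, force-coupled to calcium signalling, were dye-loaded with a no-wash calcium kit. Compound was pin-added after a 10 s baseline. Fluorescence was read kinetically at 1 cycle/s for 180 s, with calcium rises flagged as agonism.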
D1 antag – human D1 dopamine receptor antagonism; actives 3.2% (n = 360,000); P21728; HEK293 TREx D1 cells, calcium flux, dopamine EC80; active compounds read low; activity change, negative = inhibition, % at 10 µM; AID 504652; in the data active means activity change below about -30%; further: on the % scale 0 is the no-effect control and ±100 the full control effect
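Cells carrying a force-coupled, tetracycline-inducible human D1 receptor report calcium flux. Each well gets a 10 s baseline, compound with 180 s monitoring, then an EC80 dopamine stimulus with a second 180 s kinetic read.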
TRHR ag – activates the human TRH receptor; TRHR cells, calcium flux fluo-8, FDSS agonist mode; actives 0.18% (n = 360,000); activation, % at 2 µM; AID 493084; further: 0% is about no effect
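TRHR-expressing cells, plated overnight in medium with 10% serum, were loaded with fluo-8 calcium dye at room temperature. After a 10 s baseline, library compound was pin-added and calcium release was recorded kinetically (ex 480/em 530) as agonist response.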
D1 potentiator – human D1 dopamine receptor positive modulation; P21728; HEK293 TREx D1 cells, calcium flux, dopamine EC20 potentiation; potentiation, % at 10 µM; actives 0.036% (n = 360,000); AID 504651; in the data active means potentiation above about 30%; further: 0% is about no effect
TRHR enhancer – allosteric enhancers of human TRH receptor | P34981 | TRHR cells, fluo-8 calcium fluorescence, EC20 TRH enhancement | enhancement, % at 2 µM | actives 0.66% (n = 360,000); in the data active means enhancement above about 30%; further: 0% is about no effect
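Enhancer read-out: after compound pinning and an initial kinetic agonist-mode read, an EC20 of TRH (10 nM final) was injected and fluo-8 calcium signal (Ex 480/Em 530) followed at 1 s/cycle for 100 cycles in TRHR-expressing cells.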
USP1-UAF1 inh – inhibitors of human USP1/UAF1 deubiquitinase; recombinant USP1/UAF1, Ub-Rhodamine cleavage fluorescence; actives 0.23% (n = 390,000); O94782; Potency, µM (titrated, usually from 57.1 µM), for the others: at the highest dose activity change, negative = inhibition, usual class: inhibitors; active means well fitted inhibition curve with a large enough effect; inconclusive means small, poorly fitted or top-dose-only effect; inactive means no such curve, though single readings can be large or run the other way; further: potency means the concentration at half of the fitted maximal effect; on the % scale 0 is the no-effect control and ±100 the full control effect; nearly all actives have a fitted effect of over 60% in size
Target sequence (O94782 whole entry, looked up): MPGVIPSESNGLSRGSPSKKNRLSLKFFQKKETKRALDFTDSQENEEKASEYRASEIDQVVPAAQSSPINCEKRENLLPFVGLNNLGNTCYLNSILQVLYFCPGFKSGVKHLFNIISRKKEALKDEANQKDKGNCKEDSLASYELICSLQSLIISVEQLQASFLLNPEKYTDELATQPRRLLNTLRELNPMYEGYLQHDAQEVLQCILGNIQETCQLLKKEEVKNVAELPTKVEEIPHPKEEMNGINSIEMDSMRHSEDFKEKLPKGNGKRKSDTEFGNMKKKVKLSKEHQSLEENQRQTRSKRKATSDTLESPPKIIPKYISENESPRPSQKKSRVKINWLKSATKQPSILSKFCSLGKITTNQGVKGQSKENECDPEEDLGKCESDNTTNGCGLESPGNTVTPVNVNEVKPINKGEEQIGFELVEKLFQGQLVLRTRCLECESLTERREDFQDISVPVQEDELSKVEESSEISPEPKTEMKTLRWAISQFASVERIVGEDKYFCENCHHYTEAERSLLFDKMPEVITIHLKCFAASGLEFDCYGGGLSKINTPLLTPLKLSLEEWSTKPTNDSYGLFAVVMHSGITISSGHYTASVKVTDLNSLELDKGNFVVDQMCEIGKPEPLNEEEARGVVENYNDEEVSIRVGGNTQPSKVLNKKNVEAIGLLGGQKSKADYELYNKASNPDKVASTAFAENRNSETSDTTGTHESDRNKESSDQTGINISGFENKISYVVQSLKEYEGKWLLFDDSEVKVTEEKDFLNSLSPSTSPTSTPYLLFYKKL
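Step one: compound is pinned into 1nM USP1/UAF1 in HEPES pH 7.8 buffer with TCEP. Step two: 15 min room-temperature incubation. Step three: Ub-Rho (150nM final) starts cleavage, tracked by fluorescence over six one-minute reads.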
* hit, by the source's call; u = inconclusive; x = no result given. Sampled rows, rich in hits. Any-hit rate of the full collection: about 4.4%. Unless noted, no stated cut-off is given here; in the data, active means activation above about 30%; inactive means the rest.

SMILES	D1 ag	D1 antag	TRHR ag	D1 potentiator	TRHR enhancer	USP1-UAF1 inh
Cc1ccccc1NC(=O)Nc1cccs1	12	-36*	1	-4	0	3%
CC(Cc1cccs1)NC(=S)Nc1ccc(Cl)cc1 (configuration not stated)	22	-60*	0	-9	-6	-7%
Cc1ccc(C(=O)N/C(=C\c2ccc(-c3ccccc3[N+](=O)[O-])o2)C(=O)NCCCN(C)C)cc1	20	-8	4	-3	3	28µM*
CCCOC(=O)c1cccc(Nc2nc(CCC)cc(=O)[nH]2)c1	14	-21	6	-1	0	-24%
COc1cc(CNC2CCC(C)C2)cc(OC)c1 (configuration not stated)	1	-48*	1	0	-1	-3%
Cc1ccc(C2=CC(=O)C[C@H](c3ccc4c(c3)OCO4)C2)cc1	0	x	0	-1	-1	-15%
COc1cc(OC)c2c(C)cc(=O)oc2c1C(CCN1CCN(c2ccccc2)CC1)c1ccc2c(c1)OCO2 (configuration not stated)	5	-79*	0	-9	8	-21%
CCOc1cc(C(=O)Nc2ccc(-c3nc4ccccc4s3)cc2Cl)cc(OCC)c1OCC	2	3	0	-1	0	5%
CC(=O)N1CCCc2cc(S(=O)(=O)N3CCC(C(=O)NCc4cccc(C)c4)CC3)ccc21	0	14	0	-2	1	15%
Cc1cc(C)cc(C(=O)N(NC(=O)Nc2ccc(Cl)cc2)C(C)(C)C)c1	26	-30*	4	-5	1	-15%
CC(C)c1ccc(S(=O)(=O)/N=C2/C=C(Sc3ncn[nH]3)C(=O)c3ccccc32)cc1	0	-5	-2	8	1	1.8µM*
O=S(=O)([O-])CCC[n+]1c(/C=C\Nc2ccccc2)oc2ccc(-c3ccccc3)cc21	123*	-3	118*	-1	27	x
COc1ccc(-c2cc(C(=O)Oc3cccc(C)c3C)c3ccccc3n2)cc1	-2	10	-1	0	14	2%
Cc1ccc(C)c(CNC(=O)c2ccc3c(c2)nc2n3CCCCC2)c1	-1	9	0	0	-4	5%
CC(CNC(=O)Cn1c(-c2cccs2)cc2ccccc21)c1ccccc1 (configuration not stated)	1	-7	2	0	-5	2%
COc1cccc(CNC(=O)COc2cc(=O)n(C)c3ccccc23)c1	1	2	0	-4	2	-8%
O=C(NCc1ccccc1F)C1CCCN1C(=O)NCc1ccccc1 (configuration not stated)	1	-10	0	-3	1	-18%
Cn1nnc2c(N3CCN(c4ccc(F)cc4)CC3)ncnc21	4	x	0	1	-1	5%
S=C(Nc1ccc2c(c1)OCO2)NC1CCN(Cc2ccccc2)CC1	9	-38*	0	-12	-2	-19%
Cc1[nH]nc2c1C(c1ccc(-c3ccccc3C#N)o1)C(C#N)=C(N)O2 (configuration not stated)	2	-4	0	0	-2	-4%
CN(C)C=Nc1c(Br)cc(Br)c2nonc12	415*	-74*	141*	6	11	u
O=C(CSC1CC(=O)N(CCc2ccccc2)C1=O)Nc1ccc(Br)cc1 (configuration not stated)	5	-3	0	-4	0	-4%
Cc1ccc(C)n1-c1nnc(N2CCCC(C(=O)Nc3ccc(C(C)C)cc3)C2)s1 (configuration not stated)	-3	19	-2	4	4	-25%
COc1ccc(Cn2c(=O)n(Cc3ccco3)c(=O)c3oc4ccccc4c32)cc1	3	11	1	-3	2	12%
O=C(c1ccc(CSc2nc3ccncc3n2Cc2cccc(F)c2)cc1)N1CCCCC1	-2	-4	-2	2	0	-10%
SMILES	D1 ag	D1 antag	TRHR ag	D1 potentiator	TRHR enhancer	USP1-UAF1 inh
Cc1ccc(S(=O)(=O)c2nnn3c2nc(NC2CCCCCC2)c2sccc23)cc1C	2	-13	1	-1	-6	11%
CC(NC(=O)Nc1cccc(Cl)c1)C(c1cccs1)N1CCCC1 (configuration not stated)	113*	34	1	-4	0	-22%
COc1ccc(S(=O)(=O)N(CC(=O)O)c2ccc(C)cc2)cc1	3	-50*	0	3	1	-8%
Cc1cccc(Nc2nc3ccccc3s2)c1C	30*	-2	8	5	-10	-12%
COc1ccc(N2CCN(c3ccc(-c4nc(-c5ccccc5)no4)cc3[N+](=O)[O-])CC2)cc1	1	-3	0	-2	6	-24%
Cc1ccc(C2NC(=O)c3c(sc4c3CCN(C)C4)N2)s1 (configuration not stated)	21	5	6	5	7	u
CCC(=O)N1CCCc2cc(S(=O)(=O)N3CCC(C(=O)Nc4ccc(F)c(F)c4)CC3)ccc21	1	-32*	-1	-7	-3	u
CCC(=O)N1CCCc2cc(S(=O)(=O)N3CCC(C(=O)Nc4ccc(C#N)cc4)CC3)ccc21	0	-59*	0	-7	4	-14%
Cc1ccc(S(=O)(=O)Nc2ccccc2-c2ccccc2NS(=O)(=O)c2ccc(C)cc2)cc1	2	-2	0	-5	1	-24%
Cc1noc(C)c1COc1ccccc1C(=O)NCCc1ccc(S(N)(=O)=O)cc1	2	-34*	0	-11	-5	-2%
CN1CCc2cc(Cl)c(O)cc2[C@@H](c2ccccc2)C1	0	-89*	0	-3	4	16%
COc1cc(/C=N/NC(=O)C[n+]2ccccc2)cc(OC)c1OC(C)=O	1	-79*	0	-11	2	u
CC1(C)C(=O)N(CCN2CCC(C(=O)c3ccc(F)cc3)CC2)c2ccccc21	7	-62*	-1	-7	7	u
COc1ccc(CNCc2ccco2)cc1OCc1ccccc1	44*	-3	0	-5	26	5%
Cc1ccc(NC(=O)CSc2nnc(-c3ccc(S(=O)(=O)N4CCOCC4)cc3)n2C)cc1	9	-8	-3	-1	-4	4%
COc1nc(-c2ccccc2)ccc1-c1noc(-c2ccccc2F)n1	159*	-24	-1	0	9	-15%
COc1ccc(NC(=O)COC(=O)CC2CC3CCC2C3)c([N+](=O)[O-])c1 (configuration not stated)	4	-97*	0	-2	3	-9%
